For some of these results: Entries with a potency or affinity are not part of this list. Active and inactive are the calls of the source. Unless noted, the rule behind the calls is not given here.
Tests used:
[1] = antimalarial activity against Dd2 strain (AID 2302;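 active = growth inhibition above 50% at the single 2 µM test dose, taken to imply half-maximal potency below 2 µM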;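 note: 0% = DMSO untreated growth and 100% = chloroquine plus artemisinin killed control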); settings: P. falciparum Dd2 in RBCs, LDH growth readout, 72 h; at 2 µM; hits give high values
[2] = HepG2 cytotoxicity, primary screen, cytotoxicity control for P. falciparum antimalarial project, cell-based, ATP luminescence (AID 2303;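 active = inhibition above 50%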;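 note: 0% = DMSO wells and 100% = digitonin-killed cells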); settings: HepG2 viability, 24-48 h, at 10 µM, hits give high values
[3] = target: L-lactate dehydrogenase (Plasmodium falciparum (isolate CDC / Honduras)) (UniProt Q27743); assay: PfLDH activity inhibition – cell lysate, 3D7 strain, counter-screen for P. falciparum growth inhibition project (AID 2304);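 note: 0% = vehicle and 100% = reference inhibitor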; settings: P. falciparum 3D7 crude extract, LDH APAD/NBT absorbance; at 2 µM; hits give high values
[4] = inhibition of 3D7 malaria parasite growth – strain 3D7 (AID 2306);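 note: 0% = DMSO wells and 100% = chloroquine plus artemisinin control wells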; settings: P. falciparum 3D7 erythrocytic growth, LDH absorbance, 72 h; at 2 µM; hits give high values
[5] = target: Calcium-dependent protein kinase 1 (Plasmodium falciparum (isolate 3D7)) (UniProt P62344); assay: PfCDPK1 kinase inhibitors, biochemical, TCAMS library (AID 1159585; cut-off not given, nearly all actives have IC50 up to about 0.98 µM;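 note: inhibitors leave more ATP so luminescence rises with inhibition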); settings: recombinant PfCDPK1, Kinase-Glo ATP depletion luminescence
[6] = target: Plasmodium falciparum protein kinase 6 (PK6, PF3D7_1337100) (UniProt Q8IDW1); assay: PfPK6 kinase inhibitors, biochemical, TCAMS library (AID 1159586); settings: recombinant PfPK6, Kinase-Glo ATP depletion luminescence
[7] = target: Protein kinase 7 (PK7), Plasmodium falciparum 3D7 (PF3D7_0213400) (UniProt Q7YTF7); assay: inhibition of Plasmodium PK7 catalytic activity – biochemical, TCAMS antimalarial set, Kinase-Glo luminescence (AID 1159587); settings: recombinant PfPK7, Kinase-Glo ATP depletion luminescence
[8] = target: Calcium-dependent protein kinase 4 (Plasmodium falciparum (isolate 3D7)) (UniProt Q8IBS5); assay: PfCDPK4 kinase inhibitors, biochemical, TCAMS library (AID 1159588; cut-off not given, nearly all actives have IC50 up to about 0.91 µM); settings: recombinant PfCDPK4, Kinase-Glo ATP depletion luminescence
Calcium-dependent protein kinase 4 (Plasmodium falciparum (isolate 3D7)), sequence (Q8IBS5 whole entry, looked up): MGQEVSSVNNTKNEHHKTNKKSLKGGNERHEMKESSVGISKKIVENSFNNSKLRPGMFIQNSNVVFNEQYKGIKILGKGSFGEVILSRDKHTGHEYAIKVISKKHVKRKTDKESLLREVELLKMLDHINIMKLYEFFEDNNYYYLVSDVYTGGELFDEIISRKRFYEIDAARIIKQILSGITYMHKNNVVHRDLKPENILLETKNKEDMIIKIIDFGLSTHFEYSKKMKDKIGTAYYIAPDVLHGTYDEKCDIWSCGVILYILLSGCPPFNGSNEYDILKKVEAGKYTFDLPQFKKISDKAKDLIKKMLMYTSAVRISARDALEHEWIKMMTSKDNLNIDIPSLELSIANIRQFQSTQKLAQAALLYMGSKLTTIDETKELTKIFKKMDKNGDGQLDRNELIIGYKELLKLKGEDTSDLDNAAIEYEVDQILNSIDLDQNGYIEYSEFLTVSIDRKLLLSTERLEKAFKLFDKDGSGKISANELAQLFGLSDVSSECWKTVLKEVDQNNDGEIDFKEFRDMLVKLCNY

L-lactate dehydrogenase (Plasmodium falciparum (isolate CDC / Honduras)), sequence (Q27743 whole entry, looked up): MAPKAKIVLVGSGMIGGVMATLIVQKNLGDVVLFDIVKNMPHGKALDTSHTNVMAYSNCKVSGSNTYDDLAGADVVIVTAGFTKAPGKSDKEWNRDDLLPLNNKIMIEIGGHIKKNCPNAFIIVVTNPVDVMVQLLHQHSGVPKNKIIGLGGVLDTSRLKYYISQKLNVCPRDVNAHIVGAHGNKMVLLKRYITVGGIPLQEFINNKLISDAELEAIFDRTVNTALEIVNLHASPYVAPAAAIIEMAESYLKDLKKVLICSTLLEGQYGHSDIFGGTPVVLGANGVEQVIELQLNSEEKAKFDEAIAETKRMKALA
Protein kinase 7 (PK7), Plasmodium falciparum 3D7 (PF3D7_0213400), sequence (Q7YTF7 1-343): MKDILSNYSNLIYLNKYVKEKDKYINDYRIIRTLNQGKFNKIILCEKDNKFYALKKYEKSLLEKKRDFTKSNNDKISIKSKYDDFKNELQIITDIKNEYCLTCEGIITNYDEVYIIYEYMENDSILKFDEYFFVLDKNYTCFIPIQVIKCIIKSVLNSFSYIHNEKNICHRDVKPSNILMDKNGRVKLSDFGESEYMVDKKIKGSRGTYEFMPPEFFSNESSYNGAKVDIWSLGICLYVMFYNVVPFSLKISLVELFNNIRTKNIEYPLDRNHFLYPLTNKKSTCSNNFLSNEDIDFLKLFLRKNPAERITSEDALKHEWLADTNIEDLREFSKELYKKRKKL
Plasmodium falciparum protein kinase 6 (PK6, PF3D7_1337100), sequence (Q8IDW1 1-305): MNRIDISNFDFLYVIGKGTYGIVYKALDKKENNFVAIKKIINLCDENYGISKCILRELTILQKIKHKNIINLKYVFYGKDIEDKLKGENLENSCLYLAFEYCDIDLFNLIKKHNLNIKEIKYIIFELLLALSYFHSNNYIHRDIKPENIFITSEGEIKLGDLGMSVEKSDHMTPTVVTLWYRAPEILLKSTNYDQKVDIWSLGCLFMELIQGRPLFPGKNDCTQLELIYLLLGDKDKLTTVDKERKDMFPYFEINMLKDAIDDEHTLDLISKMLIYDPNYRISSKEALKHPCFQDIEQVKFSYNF
Calcium-dependent protein kinase 1 (Plasmodium falciparum (isolate 3D7)), sequence (P62344 whole entry, looked up): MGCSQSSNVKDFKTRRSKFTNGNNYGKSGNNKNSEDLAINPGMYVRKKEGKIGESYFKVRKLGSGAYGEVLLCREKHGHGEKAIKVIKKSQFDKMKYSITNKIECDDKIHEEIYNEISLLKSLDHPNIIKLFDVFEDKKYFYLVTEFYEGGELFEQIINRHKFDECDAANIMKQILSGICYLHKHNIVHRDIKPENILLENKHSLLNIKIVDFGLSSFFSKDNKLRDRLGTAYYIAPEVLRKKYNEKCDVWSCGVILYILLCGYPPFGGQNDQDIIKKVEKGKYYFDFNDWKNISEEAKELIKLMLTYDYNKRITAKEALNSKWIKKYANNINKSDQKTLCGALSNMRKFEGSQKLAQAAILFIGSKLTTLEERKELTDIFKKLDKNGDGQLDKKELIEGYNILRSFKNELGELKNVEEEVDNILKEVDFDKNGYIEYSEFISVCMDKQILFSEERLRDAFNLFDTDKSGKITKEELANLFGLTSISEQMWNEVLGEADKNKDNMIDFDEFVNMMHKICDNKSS

Cc1nccn1CCNC(=O)CN1CCC2(CCC1=O)CC(=O)c1ccccc1O2 (stereo not given)
inactive: growth inhibition [1] 4% | inhibition [2] -7% | inhibition [3] 7% | outcome [5] | outcome [6] | outcome [7] | outcome [8]
active: growth inhibition [4] 98%

CN(C)CCN(C)Cc1ccc(-c2ccc3c(Nc4ccc(Oc5ccccn5)cc4)ccnc3c2)o1
inactive: inhibition [2] 16% | inhibition [3] 6% | outcome [5] | outcome [6] | outcome [7] | outcome [8]
active: growth inhibition [1] 100% | growth inhibition [4] 100%

CC(=O)N/N=C/[C@H](CCc1ccccc1)NC(=O)[C@H](CC(C)C)NC(=O)c1ccc(F)cc1
active: growth inhibition [1] 86% | growth inhibition [4] 95%
inactive: inhibition [2] 2% | inhibition [3] -4% | outcome [5] | outcome [6] | outcome [7] | outcome [8]

COc1ccc(Nc2nc(NN=Cc3ccc(-c4ccc([N+](=O)[O-])cc4)o3)nc(Nc3ccccc3)n2)cc1
inactive: growth inhibition [1] 17% | inhibition [2] -8% | inhibition [3] 5% | outcome [5] | outcome [6] | outcome [7] | outcome [8]
active: growth inhibition [4] 100%

NC(N)=NC(=O)Nc1cc(F)c(Cl)c(Br)c1
inactive: inhibition [2] -3% | inhibition [3] 1% | outcome [5] | outcome [6] | outcome [7] | outcome [8]
active: growth inhibition [1] 50% | growth inhibition [4] 101%

O=[N+]([O-])c1ccc2nc(Nc3cccc(C(F)(F)F)c3)c(Nc3cccc(C(F)(F)F)c3)nc2c1
inactive: inhibition [2] -2% | inhibition [3] -4% | outcome [5] | outcome [6] | outcome [7] | outcome [8]
active: growth inhibition [1] 99% | growth inhibition [4] 101%

CCCCCCC1(C)N=C(N)N=C(N)C1c1ccc(Cl)c(Cl)c1 (stereo not given)
inactive: growth inhibition [1] 43% | inhibition [2] 18% | inhibition [3] -9% | outcome [5] | outcome [6] | outcome [7] | outcome [8]
active: growth inhibition [4] 94%

Oc1c(CN2CCCC(C(F)(F)F)C2)cc(Cl)c2ccccc12 (stereo not given)
inactive: inhibition [2] 23% | inhibition [3] 4% | outcome [5] | outcome [6] | outcome [7] | outcome [8]
active: growth inhibition [1] 53% | growth inhibition [4] 94%

O=C(NCCCc1ccccc1)c1csc(C2CCCN(C(=O)c3ccc(O)c(-c4ccccc4)c3)C2)n1 (stereo not given)
active: growth inhibition [1] 97% | growth inhibition [4] 97%
inactive: inhibition [2] 5% | inhibition [3] 5% | outcome [5] | outcome [6] | outcome [7] | outcome [8]

CS(=O)(=O)N1CC2(CCN(CCC(NC(=O)Nc3ccccc3)c3ccc(Cl)c(Cl)c3)CC2)c2ccccc21 (stereo not given)
inactive: inhibition [2] 23% | inhibition [3] 5% | outcome [5] | outcome [6] | outcome [7] | outcome [8]
active: growth inhibition [1] 72% | growth inhibition [4] 99%

NC(=O)c1cccc(Nc2nccc(Nc3ccc(Oc4ccc5ccccc5c4)cc3)n2)c1
inactive: growth inhibition [1] 31% | inhibition [2] 15% | inhibition [3] 5% | outcome [5] | outcome [6] | outcome [7] | outcome [8]
active: growth inhibition [4] 96%

COc1ccc(NC(=O)[C@H](Cc2ccccc2)Nc2cc(C)nc(Nc3ccccc3)n2)cc1
inactive: inhibition [2] 0% | inhibition [3] 2% | outcome [5] | outcome [6] | outcome [7] | outcome [8]
active: growth inhibition [1] 92% | growth inhibition [4] 101%

FC(F)(F)COc1ccc2ccccc2c1CCNCCCCNCCc1c(OCC(F)(F)F)ccc2ccccc12
active: growth inhibition [1] 53% | inhibition [2] 99% | growth inhibition [4] 100%
inactive: inhibition [3] 0% | outcome [5] | outcome [6] | outcome [7] | outcome [8]

CN(C)CCNc1cc(-c2ccc3ccccc3c2)nc2ccccc12
inactive: inhibition [2] 24% | inhibition [3] -5% | outcome [5] | outcome [6] | outcome [7] | outcome [8]
active: growth inhibition [1] 58% | growth inhibition [4] 102%

Nc1ccc(-c2ccc(NC(=O)Nc3ccccc3)cc2)cn1
inactive: inhibition [2] -3% | inhibition [3] -1% | outcome [5] | outcome [6] | outcome [7] | outcome [8]
active: growth inhibition [1] 93% | growth inhibition [4] 91%

O=C(Nc1cccc(C(F)(F)F)c1)c1cccc(S(=O)(=O)NCC2CCN(CC3CCCCC3)CC2)c1
active: growth inhibition [4] 97%
inactive: growth inhibition [1] 5% | inhibition [2] 27% | inhibition [3] 0% | outcome [5] | outcome [6] | outcome [7] | outcome [8]

CCn1c(SC)nnc1C1CCCN(CC(=O)Nc2nc3ccc(OC)cc3s2)C1 (stereo not given)
inactive: inhibition [2] -3% | inhibition [3] 0% | outcome [5] | outcome [6] | outcome [7] | outcome [8]
active: growth inhibition [1] 81% | growth inhibition [4] 97%

C=Cc1sc(CNCCCNc2cc(=O)c3ccccc3[nH]2)c(C)c1Br
inactive: growth inhibition [1] 35% | inhibition [2] -5% | inhibition [3] -6% | outcome [5] | outcome [6] | outcome [7] | outcome [8]
active: growth inhibition [4] 94%

c1ccc(C(c2ccccc2)N2CCN(C(c3cccnc3)c3nnnn3C3CCCC3)CC2)cc1 (stereo not given)
active: growth inhibition [1] 59% | growth inhibition [4] 83%
inactive: inhibition [2] 4% | inhibition [3] 0% | outcome [5] | outcome [6] | outcome [7] | outcome [8]

COc1ccc2ncc(F)c(CCN3CCC(NCc4cc(OC)c5c(c4)OCCO5)CC3)c2n1
inactive: inhibition [2] -2% | inhibition [3] -3% | outcome [5] | outcome [6] | outcome [7] | outcome [8]
active: growth inhibition [1] 53% | growth inhibition [4] 101%
